Experimental findings from PubChem BioAssay (Tox21) are described below.

Inconclusive results are not listed. A number with no mark means an inactive call. Activity calls are given as the source filed them. Calls come from the whole dose curve; as a rule, active = well fitted cell-killing curve with a large enough effect in the repeat runs; inconclusive = weak or mixed curves, or effect the other way; inactive = no such curve, though single readings can be large or run the other way.
% is set by controls: 0 for no effect and ±100 for the full control effect; potency is the fitted concentration of half-maximal effect.

The assay can be described thus: qHTS assay for identifying genotoxic compounds that show differential cytotoxicity against isogenic chicken DT40 cell lines with known DNA damage response pathways - wild type cell line (AID 743012). Note: nearly all actives have a fitted effect of over 60% in size. The settings on record: DT40 wild type chicken cells viability, CellTiter-Glo, 40 h; series mostly up to 68.4 µM; activity change, negative = cytotoxicity: at the top concentration. The essentials:
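Luminescent ATP viability signal (CellTiter-Glo, 30 min RT) recorded after wild type DT40 cells were incubated with compounds for 40 h at 37 C/5% CO2.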
(In general: qHTS replaces the single test concentration by a dilution series.)
For the compound `CCN(CC)C(=O)N(CC)CC`, the “activity change, negative = cytotoxicity” value is -23.1%.
Take `O=C1Nc2ccc([N+](=O)[O-])cc2C1=O`: the “activity change, negative = cytotoxicity” value is 15.2%.
For `CCCCCCCCCC/C=C/C#N`, the “activity change, negative = cytotoxicity” value is -4.97%.
Consider `CCOC(=O)C(Br)c1ccccc1` (configuration not stated), for which the “activity change, negative = cytotoxicity” value was 7.32%.
In the case of `CC(=O)N[C@@H](CC(C)C)C(=O)O`, the “activity change, negative = cytotoxicity” value was 3.32%.
For `CCCCNC(=S)NCCCC`, the Potency was 48.6 µM (active).
In the case of `CC1(C)S[C@@H]2[C@H](NC(=O)C(C(=O)O)c3ccccc3)C(=O)N2[C@H]1C(=O)O` (some centres not stated), the “activity change, negative = cytotoxicity” value is 3.84%.
Take `CC(C)CCCCCCc1ccc(OCCOCCO)cc1`: the “activity change, negative = cytotoxicity” value was 0.599% [at 95 µM].
Take `Cc1c(C(=O)NCCO)[n+](=O)c2ccccc2n1[O-]`: the “activity change, negative = cytotoxicity” value is 15.5%.
With `CCN1CC(CCN2CCOCC2)C(c2ccccc2)(c2ccccc2)C1=O` (configuration not stated), the “activity change, negative = cytotoxicity” value is -0.0153%.
The same measure, in the same setting: in the case of `Cc1c(N)cccc1N` it was -25.4% [at 95 µM].
On to `CCCNC(C)(C)COC(=O)c1ccccc1`, for which the “activity change, negative = cytotoxicity” value was 13.8%.
On the same count and under the same terms, in the case of `CC/C=C\CCOC(=O)C(C)C` it was 2.56%.
As to `CCCCC(=O)O[C@]1(C(=O)CO)[C@H](C)C[C@H]2[C@@H]3CCC4=CC(=O)C=C[C@]4(C)[C@@]3(F)[C@@H](O)C[C@@]21C`, the Potency was 26.6 µM (active).
As for `CCCCCOc1ccc(C2SC(=O)NC2=O)cc1OCC` (configuration not stated), the “activity change, negative = cytotoxicity” value was -6.31%.
Still for that read-out and setting: in the case of `CC(C)CC(=O)OCc1ccccc1` it was -17.7%.
Consider `NC1=NCC2c3ccccc3Cc3ccccc3N12` (configuration not stated), for which the Potency was 21.1 µM (active).
Turning to `CCCNC(C)C(=O)Nc1c(C)csc1C(=O)OC` (configuration not stated), the “activity change, negative = cytotoxicity” value was 7.38% [at 31.4 µM].
As for `Cc1ccccc1C(=O)Nc1ccc(C(=O)N2CCCC(O)c3cc(Cl)ccc32)c(C)c1` (configuration not stated), the Potency is 26.6 µM (active).
Consider `OCc1ccccc1O`, for which the “activity change, negative = cytotoxicity” value is 0.103%.
For the compound `O=C(CC(=O)C(F)(F)F)c1ccccc1`, the “activity change, negative = cytotoxicity” value was -20.7% [at 95 µM].
As to `CN1CCN(C2=Nc3ccccc3Oc3ccc(Cl)cc32)CC1`, the Potency was 12.7 µM (active).
